Only a selection was taken, and hits are over-represented in it overall.
Dicer inh – human Dicer pre-microRNA cleavage inhibition; AID 1347074; cat-ELCCA pre-miR-21 Dicer processing, chemiluminescence; active compounds read high; actives 6% (n = 47,000); z-score at 25 µM; Q9UPY3; in the data active = z-score above about 3, passing the limit was not always enough;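 note: plate controls were vehicle for no effect and no enzyme for full effect; higher signal means more uncleaved substrate so more Dicer inhibition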
The depositor's hits bear a star.

SMILES	Dicer inh
COc1ccccc1NC(=S)NNC(=S)NC1CC2C=CC1C2 (stereo not given)	-0.14
CCOC(=O)COc1ccc2c(=O)c(Oc3cccc(C)c3)c(C(F)(F)F)oc2c1	-0.9
CCCCn1c(NCc2ccccn2)nc2ccccc21	1.2
Cc1ccc2ncc(NC(=O)c3ccc(F)cc3)c(=O)n2c1	-0.07
O=C1N(CCOc2ccc(Cl)cc2)c2ccccc2C1(O)c1c[nH]c2ccccc12 (stereo not given)	-0.94
Cc1cc(C)c2ccc(C3C(=O)c4ccc(O)cc4C3=O)nc2c1 (stereo not given)	3.1*
COc1ccccc1C1Nc2ccccc2NC2=C1C(=O)CC(c1cccs1)C2 (stereo not given)	0.08
CC1=C(C(=O)OCC2CCCO2)C(c2cccc(C)c2)C2=C(CC(C)(C)CC2=O)N1 (stereo not given)	2.2
NC1=NC(c2ccc(O)cc2)n2c(nc3ccccc32)N1 (stereo not given)	-0.14
Cn1cc(Br)c(NC(=O)/C=C\C(=O)O)n1	-1.8
Nc1[nH]c(=S)[nH]c(=O)c1C(c1ccc(Cl)cc1Cl)c1c(N)[nH]c(=S)[nH]c1=O	3.4*
Cc1ccc2ncnc(NC(CC(C)C)C(=O)O)c2c1 (stereo not given)	-0.97
C=CCSc1n[nH]c(=O)n1C1CCCCC1	-1.1
Cc1ccc(N2C(=O)c3oc4ccccc4c(=O)c3C2c2ccc(Cl)cc2)nc1 (stereo not given)	3.8*
CCOC(=O)N1CCc2c(sc3c2C(=O)NC(c2ccccc2O)N3)C1 (stereo not given)	-3.6
Cc1ccc(S(=O)(=O)n2nc(-c3ccc(Cl)cc3)nc2NCc2ccco2)cc1	3.4*
CSc1nc2cc(-c3ccc(Cl)cc3)nn2c(C)c1C(C)=O	0.21
CCc1cc2c(=O)c(-c3nc4ccccc4s3)c(C)oc2c(CN(C)C)c1O	-0.02
Cc1nc(-c2coc3c(C)c(O)c(CN(C)C)cc3c2=O)cs1	-0.18
CCOC(=O)c1cc(-c2ccccc2)sc1NC(=S)OCC	-0.32
CCOc1ccc(C2C(C(=O)OC(C)C)=C(C)NC3=C2C(=O)CC(c2ccccc2)C3)cc1OC (stereo not given)	1.5
O=S(=O)(Oc1ccccc1N1CCCCC1)c1ccc(-c2ccccn2)s1	-0.66
Cc1ccc2c(c1)NC(c1ccc(C(=O)O)cc1)c1cccn1-2 (stereo not given)	0.01
O=S(=O)(c1ccc(Br)cc1)N1CCN(C/C=C/c2ccccc2)CC1	-0.37
CCOC(=O)CN(C(=O)COc1nc(-c2ccccc2)cc(C)c1C#N)c1ccccc1C	3.5*
SMILES	Dicer inh
CC(C)(C)CC(C)(C)NC(=O)c1c(F)cccc1F	-0.18
CC(=O)Oc1ccc2oc(C)c(C(=O)O)c2c1	0.72
CCOc1cc(N2CCOCC2)c(OCC)cc1NS(=O)(=O)C(C)C	1.4
COc1ccccc1-n1c(C)c(C(=O)O)c2cc(OC)c3ccccc3c21	4.6*
CN(C)c1ccc(NC(=O)c2cc3sc4ccccc4c3s2)cc1	6.5*
N#C/C(=N\Nc1ccc(F)cc1)C(=O)c1ccccc1Cl	0.3
Cn1c(=O)[nH]c(=O)c2c1nc(NCc1ccco1)n2CC(O)COc1ccccc1 (stereo not given)	-1.6
CCCCCOC(=O)Cn1nnc2sc3c(c2c1=O)CCC(C)C3 (stereo not given)	3.5*
COC(=O)CN(c1nc(C)cc(OC)n1)S(=O)(=O)c1ccccc1	0.86
CCCN1C(=O)C(O)(CC(=O)c2c(C)n[nH]c2C)c2ccccc21 (stereo not given)	0.2
Cc1ccc(O)c(C2=NN3C(C2)c2cc(Br)ccc2OC3c2cccnc2)c1 (stereo not given)	5.2
CCOC(=O)Cn1c(=O)n(CC(=O)OCC)c2ccccc21	-1.1
COc1ccc(Cl)cc1NC(=O)OCc1ccc(-c2cc(C(F)(F)F)cc(C(F)(F)F)c2)o1	-0.4
COc1ccc(/C=C/c2nn3c(Cc4ccccc4)nnc3s2)cc1	0.34
COc1ccc(CNc2nc3ccccc3n2C)cc1OC	1.8
O=C(OCCSc1ccc(C(F)(F)F)cn1)c1ccc(Cl)cc1	-0.69
COc1ccc2nc(C)cc(Nc3ccc(Cl)cc3)c2c1	3.1*
Cc1cccc(Nc2ncncc2C#N)c1C	3.7*
Cc1ccc2oc(=O)n(CCCOc3ccc(Br)cc3)c2c1	3.2*
COc1ccccc1OCCN1C(=O)C(O)(c2c(C)[nH]c3ccccc23)c2ccccc21 (stereo not given)	-0.38
Cc1cc(-c2nn(C)c(=O)c3ccccc23)cc(C)c1OC(=O)c1ccc(C(F)(F)F)cc1	-1.1
O=C(Cn1nc(-c2ccccc2)c2ccccc2c1=O)c1ccc(Br)cc1	-0.09
CC(=O)c1c(O)c2ccccc2[nH]c1=O	1
Cc1csc(NC(=O)Nc2ccc(F)cc2)c1-c1nc2ccccc2s1	0.86
CS(=O)(=O)NCCSc1nnnn1-c1ccccc1	-0.83
SMILES	Dicer inh
CC(=O)CCCNc1nc(-c2ccc(Cl)cc2)cs1	6.7*
O=S(=O)(NCc1ccncc1)c1ccc(Br)cc1	1.8
CCCC1=C(C(=O)OCC)C(c2cccc(F)c2)n2c(nc3ccccc32)N1 (stereo not given)	0.56
COc1ccc(C2C3C(=O)N(c4ccccc4)C(=O)C3ON2c2ccccc2)cc1 (stereo not given)	-0.29
Cc1c(S(=O)(=O)Nc2ccccc2Cl)sc2ccc(Cl)cc12	4.6*
CN(C)c1ccc(-c2nc3n(n2)C(c2cccnc2)C2=C(CC(C)(C)CC2=O)N3)cc1 (stereo not given)	1.6
O=C(Nc1c(C(=O)c2ccc(Br)cc2)oc2ccccc12)c1ccco1	-1
CC1(C)OC(=O)C(=NNc2cc(C(F)(F)F)cc(C(F)(F)F)c2)C(=O)O1	5.1*
Cc1cc(C)nc(NS(=O)(=O)c2ccc(NCc3cc(Br)ccc3O)cc2)n1	10
COC(OC)c1ccc(C#N)c(SCC(=O)c2ccc(C)cc2)n1	-2.5
CCc1ccc(C2C(C(=O)OCCOC)=C(C)Nc3nc4ccccc4n32)cc1 (stereo not given)	2.8
O=C(N/N=C/c1cc([N+](=O)[O-])ccc1N1CCCC1)c1ccccc1	-0.89
CCCc1nn(C)c(C(N)=O)c1[N+](=O)[O-]	5.5*
CC1=C(C(=O)Nc2ccc(F)cc2F)C(c2ccc3c(c2)OCO3)C2=C(CC(C)(C)CC2=O)N1 (stereo not given)	3.1*
C=C1SC(=Nc2cccc(OC)c2)N(C(=O)C(c2ccccc2)C2CCCC2)C1(C)C (stereo not given)	-2.5
COc1ccc(C2Nc3ccccc3-c3nnc(SC)nc3O2)cc1 (stereo not given)	1.5
COc1ccc(C2c3c(oc4ccccc4c3=O)C(=O)N2c2ccc(C)cn2)cc1OC (stereo not given)	1.6
CCOc1cccc(C(Nc2ccccn2)c2ccc3ccc(C)nc3c2O)c1 (stereo not given)	-0.34
C=CCN1C(=O)C(O)(CC(=O)c2ccc3c(c2)OCO3)c2ccccc21 (stereo not given)	4.3*
CCOC(=O)c1sc(NC(=O)CSc2nc(C)cc(C)n2)nc1C	1.8
CCOC(=O)C1=C(C)Nc2ncnn2C1c1ccc(OC)c(OC)c1 (stereo not given)	0.01
O=C1C2C3CC4C5C3C1C5C1(OCCO1)C42 (stereo not given)	-0.69
O=C1CSc2ccc(C(F)(F)F)cc2N1	-1
O=C(CN(C1CCCCC1)S(=O)(=O)c1ccc(Br)cc1)N1CCc2ccccc2C1	-1.1
CCOc1ccccc1Nc1cc(C)nc2ccc(OC)cc12	1.7
SMILES	Dicer inh
O=C(NCCN1CCOCC1)c1cc2n(n1)C(C(F)(F)F)CC(c1ccco1)N2 (stereo not given)	0.66
O=C1CC(c2ccccc2)CC(=O)N1c1ccc(N2CCOCC2)cc1	-0.18
COc1ccc(N2C(=O)C3ON(c4ccccc4)C(c4cc(Br)ccc4O)C3C2=O)cc1 (stereo not given)	2.5
CCOC(=O)C(NCCc1ccccc1)(NC(=O)c1ccccc1Cl)C(F)(F)F (stereo not given)	0.12
CC1=C(C(=O)OC(C)C)C(c2cccc(F)c2)n2c(nc3ccccc32)N1 (stereo not given)	-1
Cc1ccc(-c2c(Cl)sc(S(C)(=O)=O)c2C#N)cc1	-1.5
Cc1nnc(NC(=O)CSc2nnc3c4ccccc4n(C)c3n2)s1	1.1
S=c1nc2sc3c(c2c(Nc2ccccc2)[nH]1)CCCC3	-0.93
FC(F)(F)c1cc(N2CCCC2)c2cccc(Cl)c2n1	-0.04

High-throughput results (PubChem)
